Compound activity (PubChem BioAssay)
GPR151 ag: activators of human GPR151; activation, % at 11.2 µM; AID 1508602; PathHunter beta-arrestin GPR151 cells, luminescence; actives 1% (n = 650,000); Q8TDV0; in the data active = activation above about 4.9%
Target sequence (Q8TDV0 whole entry, looked up): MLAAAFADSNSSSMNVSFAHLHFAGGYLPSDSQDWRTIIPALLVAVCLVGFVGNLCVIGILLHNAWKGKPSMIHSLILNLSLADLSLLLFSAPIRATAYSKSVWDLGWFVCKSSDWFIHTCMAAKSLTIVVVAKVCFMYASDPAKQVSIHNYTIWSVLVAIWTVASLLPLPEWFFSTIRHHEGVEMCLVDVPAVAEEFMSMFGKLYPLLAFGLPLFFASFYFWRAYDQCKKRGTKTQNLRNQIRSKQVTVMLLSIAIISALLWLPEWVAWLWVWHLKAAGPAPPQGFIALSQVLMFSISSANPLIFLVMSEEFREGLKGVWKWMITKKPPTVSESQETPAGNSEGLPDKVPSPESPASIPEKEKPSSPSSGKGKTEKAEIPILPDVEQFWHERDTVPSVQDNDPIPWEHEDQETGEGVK
TEAD-YAP block: TEAD-YAP interaction inhibition; HEK-TIYL cells, TEAD-Gal4/YAP UAS-luciferase luminescence; inhibition, % at 9.12 µM; actives 1.4% (n = 640,000); in the data active = inhibition above about 32%
FBW7 activator: human FBW7 E3 ligase activation, primary screen; Q969H0; AlphaScreen FBW7–phospho-cyclin E peptide binding, activator screen; normalized activity (activation), % at 26.1 µM; actives 0.13% (n = 650,000); in the data active = normalized activity above about 1.9%;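 note: purified mutant Fbw7 with reduced substrate affinity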
MITF inh: blocks human microphthalmia-associated transcription factor. O75030. AlphaScreen MITF homodimerization, bead proximity signal. actives 0.91% (n = 650,000). inhibition, % at 2.6 µM; in the data active = inhibition above about 50%
GPR151 confirm: human GPR151 activation, confirmation screen; GPR151 PathHunter beta-arrestin cells, luminescence, 90 min; % of EA-reagent control over plate median; shares compounds with GPR151 ag; activation, % at 11.2 µM; 6,700 tested, under 10 active; AID 1508609;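 active = mean percent activation across replicates above the confirmation screen cutoff of 4.91%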
GPR119 ag: GPR119 activation, counter-screen for GPR151 activators. shares compounds with GPR151 ag. GPR119 PathHunter beta-arrestin cells, luminescence, 90 min; 0 = compound-well median, 100 = enzyme-acceptor control. activation, % at 11.2 µM. actives 0.3% (n = 6,700). AID 1508611;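 active = mean percent activation in the counterscreen above 29.09%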;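 note: counterscreen on off-target GPR119 to flag nonselective hits from the GPR151 activator screen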
A number is an active result. A selection: hits, their analogues and other compounds. The true share with any hit is near 3.4%.

CC(=O)c1ccc(N2CCN(C(=S)Nc3cccc([N+](=O)[O-])c3)CC2)cc1 was read as GPR151 ag 5.2, TEAD-YAP block inactive, FBW7 activator inactive, MITF inh inactive, GPR151 confirm inactive and GPR119 ag inactive.
CN(C)CCNC(=O)c1ccc(-n2c(=S)[nH]c3ccccc3c2=O)cc1 was read as GPR151 ag inactive, TEAD-YAP block inactive, FBW7 activator inactive and MITF inh inactive.
c1ccc(-c2cn3c4ccccc4nc3n2-c2ccccc2)cc1 was read as GPR151 ag inactive, TEAD-YAP block inactive, FBW7 activator inactive and MITF inh inactive.
O=C(c1ncoc1-c1cccs1)N1CCN(c2ccccc2F)CC1 was read as GPR151 ag 5.1, TEAD-YAP block inactive, FBW7 activator inactive, MITF inh inactive, GPR151 confirm inactive and GPR119 ag inactive.
Cc1cccc(-c2cc(C(=O)N3CCN(C)CC3)c3ccccc3n2)c1 was read as GPR151 ag 5.7, TEAD-YAP block inactive, FBW7 activator inactive, MITF inh inactive, GPR151 confirm inactive and GPR119 ag inactive.
`CC(=O)c1oc2ccccc2c1NC(=O)CN1CCCCC1` gave GPR151 ag 5.6, TEAD-YAP block inactive, FBW7 activator inactive, MITF inh inactive, GPR151 confirm inactive and GPR119 ag inactive.
`CCC(C)(C)NS(=O)(=O)c1cc(Br)cnc1N` gave GPR151 ag 6.0, TEAD-YAP block inactive, FBW7 activator inactive, MITF inh inactive, GPR151 confirm inactive and GPR119 ag inactive.
`O=C1COc2cc(-c3c(N4CCCC4)c(=O)c3=O)ccc2N1` gave GPR151 ag inactive, TEAD-YAP block inactive, FBW7 activator inactive and MITF inh inactive.
Cc1ccc(-c2cc(=O)c3cc(Cl)ccc3o2)cc1 was read as GPR151 ag inactive, TEAD-YAP block inactive, FBW7 activator inactive and MITF inh inactive.
Screening CS(=O)(=O)N(CC(=O)Nc1cccc(F)c1)Cc1ccccc1 returned GPR151 ag 6.3, TEAD-YAP block inactive, FBW7 activator inactive, MITF inh inactive, GPR151 confirm inactive and GPR119 ag inactive.
`COc1ccc(CC(CC(=O)NCc2ccccc2)C(=O)O)cc1` (centres undefined) gave GPR151 ag inactive, TEAD-YAP block inactive, FBW7 activator inactive and MITF inh inactive.
Clc1ccccc1/C=N/Nc1cc(N2CCOCC2)nc(N2CCOCC2)n1 was read as GPR151 ag inactive, TEAD-YAP block inactive, FBW7 activator inactive and MITF inh inactive.
Cc1ccc(N2C(=O)c3ccccc3NC2c2sccc2C)cc1 (centres undefined) was read as GPR151 ag inactive, TEAD-YAP block inactive, FBW7 activator inactive and MITF inh inactive.
CN(C)CCOc1cc(-c2cn[nH]c2)c(F)cc1NC(=O)[C@@H]1Cc2ccccc2CN1 was read as GPR151 ag inactive, TEAD-YAP block inactive, FBW7 activator inactive and MITF inh inactive.
CC(C)c1ccc(NC(=O)COc2ccc(C(C)C)cc2)cc1 was read as GPR151 ag inactive, TEAD-YAP block inactive, FBW7 activator inactive and MITF inh inactive.
Screening COc1ccc(CNc2ccnc3c(-c4cccc(O)c4)cnn23)cc1 returned GPR151 ag inactive, TEAD-YAP block inactive, FBW7 activator inactive and MITF inh inactive.
`Cc1cc(N/N=C/c2cccc([N+](=O)[O-])c2)nc(-c2ccccc2)n1` gave GPR151 ag 5.0, TEAD-YAP block inactive, FBW7 activator inactive, MITF inh inactive, GPR151 confirm inactive and GPR119 ag inactive.
`COc1ccc(-c2noc(CCC(=O)Nc3cccc(Cl)c3)n2)cc1` gave GPR151 ag 9.5, TEAD-YAP block inactive, FBW7 activator inactive, MITF inh inactive, GPR151 confirm inactive and GPR119 ag inactive.
Cc1c(C(=O)N(C)Cc2ccccc2)sc2ncn(Cc3cccc(F)c3)c(=O)c12 was read as GPR151 ag inactive, TEAD-YAP block inactive, FBW7 activator inactive and MITF inh inactive.
`CCCOc1ccc2c3c(c(=O)oc2c1)CCC3` gave GPR151 ag 7.9, TEAD-YAP block inactive, FBW7 activator inactive, MITF inh inactive, GPR151 confirm inactive and GPR119 ag inactive.
For COc1ccc(C(=O)COC(=O)c2ccccc2[N+](=O)[O-])cc1 the results were GPR151 ag inactive, TEAD-YAP block inactive, FBW7 activator inactive and MITF inh inactive.
CC(C)(C)n1nnnc1C(c1ccccn1)N1CCCCCC1 (centres undefined) was read as GPR151 ag inactive, TEAD-YAP block inactive, FBW7 activator inactive and MITF inh inactive.
CN1CCN(CCCCOc2cccc([N+](=O)[O-])c2)CC1 was read as GPR151 ag 5.6, TEAD-YAP block inactive, FBW7 activator inactive, MITF inh inactive, GPR151 confirm inactive and GPR119 ag inactive.
Screening O=C(CCNS(=O)(=O)c1ccc2[nH]c(=O)ccc2c1)NCc1ccccc1 returned GPR151 ag 8.2, TEAD-YAP block inactive, FBW7 activator inactive, MITF inh inactive, GPR151 confirm inactive and GPR119 ag inactive.
For Cn1c2c(c(=O)n(C)c1=O)C(c1ccccc1Cl)CC(=O)N2 (centres undefined) the results were GPR151 ag 8.6, TEAD-YAP block inactive, FBW7 activator inactive, MITF inh inactive, GPR151 confirm inactive and GPR119 ag inactive.
Cc1cc(CSc2ccccc2)ccc1NS(C)(=O)=O was read as GPR151 ag 5.3, TEAD-YAP block inactive, FBW7 activator inactive, MITF inh inactive, GPR151 confirm inactive and GPR119 ag inactive.
For CC(=O)N1CC(C)Oc2cc(S(=O)(=O)Nc3ccccc3Cl)ccc21 (centres undefined) the results were GPR151 ag inactive, TEAD-YAP block inactive, FBW7 activator inactive and MITF inh inactive.
Screening CCOc1cc(/C=C2\C(=O)ON=C2C)cc(Br)c1OCC returned GPR151 ag inactive, TEAD-YAP block inactive, FBW7 activator inactive and MITF inh inactive.
Screening O=C(CCc1ccccc1)N1N=C(C(F)(F)F)CC1(O)c1cccc([N+](=O)[O-])c1 (centres undefined) returned GPR151 ag inactive, TEAD-YAP block inactive, FBW7 activator inactive and MITF inh inactive.
For CC(Sc1n[nH]c(N)n1)C(=O)OC1CCCCC1 (centres undefined) the results were GPR151 ag 10.0, TEAD-YAP block inactive, FBW7 activator inactive, MITF inh inactive, GPR151 confirm inactive and GPR119 ag inactive.
For Cc1ccc(NC(=O)CSc2nc3c(c(=O)n2C)SCC3)c(C)c1 the results were GPR151 ag 7.4, TEAD-YAP block inactive, FBW7 activator inactive, MITF inh inactive, GPR151 confirm inactive and GPR119 ag inactive.
For CCc1ccc(-c2nc(CS(=O)CC(=O)NC(C)CC)c(C)o2)cc1 (centres undefined) the results were GPR151 ag inactive, TEAD-YAP block inactive, FBW7 activator inactive and MITF inh inactive.
